The panel holds about 79,000 compounds, 15% with a hit somewhere; the sample as a whole holds those more often. Unmarked numbers belong to inactive results. Activity calls are given as the source filed them. No stated cut-off is given here; in the data, active means growth inhibition above about 70%; inactive means the rest.

Assay [1] in a line: NCI Yeast Anticancer Drug Screen. Data for the rad50 strain (AID 155).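 Further: 0% = growth of vehicle-only cultures of the same strain.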 The note with it: S. cerevisiae rad50 strain growth inhibition, hits give high values. Put shortly:
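Genetically altered yeast (DNA repair pathway); compound treatment; growth inhibition vs vehicle ctrl.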

Assay [2] in a line: NCI Yeast Anticancer Drug Screen. Data for the mec2-1 strain (AID 157). The note with it: S. cerevisiae mec2-1 strain, hits give high values. Put shortly:
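Mutant yeast (mec2-1) grown with compound; growth inhibition relative to vehicle control reported.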

Assay [3] is described as follows: NCI Yeast Anticancer Drug Screen. Data for the sgs1 mgt1 strain (AID 161).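 Further: 0% = growth of cultures given vehicle only.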 The following applies: S. cerevisiae sgs1 mgt1 strain, hits give high values. A digest of the protocol:
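Yeast cells carrying a defined DNA-repair defect were exposed to test compounds. Growth inhibition was measured relative to vehicle-treated controls.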

A short description of assay [4]: NCI Yeast Anticancer Drug Screen. Data for the cln2 rad14 strain (AID 165).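 Further: 0% = growth equal to vehicle treated cultures.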 The following applies: S. cerevisiae cln2 rad14 strain, hits give high values. Put shortly: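 Readout is yeast growth inhibition versus vehicle-treated controls, using a strain with cln2 and rad14 alterations exposed to compound.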
A short description of assay [5]: NCI Yeast Anticancer Drug Screen. Data for the bub3 strain (AID 167). The note with it: S. cerevisiae bub3 mutant strain, hits give high values. A digest of the protocol:
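Yeast carrying a defined mutation is treated with each compound, and growth is compared with that of vehicle-exposed cells to give inhibition.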

Assay [6] is described as follows: NCI Yeast Anticancer Drug Screen. Data for the mlh1 rad18 strain (AID 175). The following applies: S. cerevisiae mlh1 rad18 strain growth inhibition, hits give high values. A digest of the protocol: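 Genetically defined yeast (DNA repair-deficient) exposed to compounds; growth inhibition determined relative to vehicle.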
The mark [7] stands for this setting: at 5.0 µM (retest, dose inferred, filed as 0.5).
Setting [8] is: at 50.0 µM (retest, dose inferred, filed as 5.0).

In the case of `O=[N+]([O-])C1CCCC(C2=CSC3CCCCC3N2)C1` (stereo not given), the growth inhibition in assay [1] (setting [7]) was 5%; in assay [1] (setting [8]) it was -7%; in assay [1] (at 50.0 µM), 48.2%; in assay [2] (setting [7]) it was -21%; in assay [2] (setting [8]), 10%; in assay [2] (at 50.0 µM), 80.8% (active). The growth inhibition was -26% in assay [3] (setting [7]); -2% in assay [3] (setting [8]); 63.4% in assay [3] (at 50.0 µM); -4% in assay [4] (setting [7]); 16% in assay [4] (setting [8]); 11.1% in assay [4] (at 50.0 µM). Moreover, the growth inhibition in assay [5] (setting [7]) was 1%; in assay [5] (setting [8]), 29%; in assay [5] (at 50.0 µM), 86% (active); in assay [6] (setting [7]), -24%; in assay [6] (setting [8]), 36%; in assay [6] (at 50.0 µM) it was 37.9%.

Turning to `CS(=O)(=O)OCCN(CCOS(C)(=O)=O)c1ccc(C=Nc2ccc(-c3csc(-c4ccc(Cl)cc4)n3)cc2)cc1`, the growth inhibition in assay [1] (setting [7]) is 37%; in assay [1] (setting [8]), 92% (active); in assay [1] (at 50.0 µM) it was 92.5% (active); in assay [2] (setting [7]), 15%; in assay [2] (setting [8]), 94% (active); in assay [2] (at 50.0 µM) it was 94.4% (active). For the same compound, the growth inhibition is 36% in assay [3] (setting [7]); 93% (active) in assay [3] (setting [8]); 92.3% (active) in assay [3] (at 50.0 µM); 6% in assay [4] (setting [7]); 91% (active) in assay [4] (setting [8]); 71.2% (active) in assay [4] (at 50.0 µM). For the same compound, the growth inhibition is 1% in assay [5] (setting [7]); 61% in assay [5] (setting [8]); 69.4% in assay [5] (at 50.0 µM); 53% in assay [6] (setting [7]); 95% (active) in assay [6] (setting [8]); 95.2% (active) in assay [6] (at 50.0 µM).

As to `[N-]=[N+]=Nc1ccnc2ccc(C3CCCCC3)cc12`, the growth inhibition in assay [1] (setting [7]) was -8%; in assay [1] (setting [8]), 99% (active); in assay [1] (at 50.0 µM), 56.5%; in assay [2] (setting [7]), -8%; in assay [2] (setting [8]), 100% (active); in assay [2] (at 50.0 µM), 30.9%. For the same compound, the growth inhibition in assay [3] (setting [7]) was -8%; in assay [3] (setting [8]), 99% (active); in assay [3] (at 50.0 µM), 94.8% (active); in assay [4] (setting [7]), 6%; in assay [4] (setting [8]), 99% (active); in assay [4] (at 50.0 µM), 51.1%. Also, the growth inhibition in assay [5] (setting [7]) is -4%; in assay [5] (setting [8]), 99% (active); in assay [5] (at 50.0 µM), 67.3%; in assay [6] (setting [7]), -2%; in assay [6] (setting [8]), 99% (active); in assay [6] (at 50.0 µM), 91.7% (active).

On to `C\C=C/C=C/C=C/C(=O)O`, for which the growth inhibition in assay [1] (setting [7]) is 5%; in assay [1] (setting [8]), 13%; in assay [1] (at 50.0 µM), 66.5%; in assay [2] (setting [7]), 2%; in assay [2] (setting [8]), -4%; in assay [2] (at 50.0 µM), 60.1%. The growth inhibition was 2% in assay [3] (setting [7]); 7% in assay [3] (setting [8]); 42.3% in assay [3] (at 50.0 µM); -2% in assay [4] (setting [7]); 3% in assay [4] (setting [8]); 40.6% in assay [4] (at 50.0 µM). Further, the growth inhibition was 4% in assay [5] (setting [7]); 0% in assay [5] (setting [8]); 95% (active) in assay [5] (at 50.0 µM); 1% in assay [6] (setting [7]); 8% in assay [6] (setting [8]); 45% in assay [6] (at 50.0 µM).

With `CCN1C(/C=C/c2ccc(O)c3ncccc23)CCC2CC(C)CCC21` (stereo not given), the growth inhibition was 20% in assay [1] (setting [7]); 94% (active) in assay [1] (setting [8]); 95.3% (active) in assay [1] (at 50.0 µM); 12% in assay [2] (setting [7]); 97% (active) in assay [2] (setting [8]); 95.5% (active) in assay [2] (at 50.0 µM). Besides, the growth inhibition was 62% in assay [3] (setting [7]); 96% (active) in assay [3] (setting [8]); 95.5% (active) in assay [3] (at 50.0 µM); 10% in assay [4] (setting [7]); 90% (active) in assay [4] (setting [8]); 88.9% (active) in assay [4] (at 50.0 µM). Further, the growth inhibition in assay [5] (setting [7]) is 30%; in assay [5] (setting [8]) it was 94% (active); in assay [5] (at 50.0 µM) it was 94% (active); in assay [6] (setting [7]) it was 41%; in assay [6] (setting [8]), 94% (active); in assay [6] (at 50.0 µM), 94.3% (active).

On to `CCN(CC)CCNc1ccc2ncn3c4c(OC)ccc(=O)c4c(O)c1c23`, for which the growth inhibition is 24% in assay [1] (setting [7]); 96% (active) in assay [1] (setting [8]); 25.4% in assay [1] (at 50.0 µM); 9% in assay [2] (setting [7]); 65% in assay [2] (setting [8]); 19.9% in assay [2] (at 50.0 µM). Further, the growth inhibition was 3% in assay [3] (setting [7]); 54% in assay [3] (setting [8]); 22.6% in assay [3] (at 50.0 µM); -1% in assay [4] (setting [7]); 29% in assay [4] (setting [8]); -1.95% in assay [4] (at 50.0 µM). For the same compound, the growth inhibition in assay [5] (setting [7]) is 9%; in assay [5] (setting [8]) it was 19%; in assay [5] (at 50.0 µM) it was -13.1%; in assay [6] (setting [7]) it was 9%; in assay [6] (setting [8]), 83% (active); in assay [6] (at 50.0 µM), 4.65%.

As to `O=C(c1ccccc1)N1CCCCC1`, the growth inhibition in assay [1] (setting [7]) is -1%; in assay [1] (setting [8]), 33%; in assay [1] (at 50.0 µM), 81.5% (active); in assay [2] (setting [7]) it was 0%; in assay [2] (setting [8]), 5%; in assay [2] (at 50.0 µM), -1.55%. The growth inhibition in assay [3] (setting [7]) is -2%; in assay [3] (setting [8]), 3%; in assay [3] (at 50.0 µM), 23.9%; in assay [4] (setting [7]), 2%; in assay [4] (setting [8]), 3%; in assay [4] (at 50.0 µM), 48%. The growth inhibition in assay [5] (setting [7]) is -2%; in assay [5] (setting [8]) it was 3%; in assay [5] (at 50.0 µM), 15.5%; in assay [6] (setting [7]), 0%; in assay [6] (setting [8]), 6%; in assay [6] (at 50.0 µM), 47%.

Consider `CCO/C=C1N=C(/C=C/c2ccccc2Cl)OC/1=O`, for which the growth inhibition in assay [1] (setting [7]) is -6%; in assay [1] (setting [8]) it was 84% (active); in assay [1] (at 50.0 µM), 65%; in assay [2] (setting [7]), 13%; in assay [2] (setting [8]) it was 58%; in assay [2] (at 50.0 µM), 45.4%. For the same compound, the growth inhibition in assay [3] (setting [7]) was 9%; in assay [3] (setting [8]), 52%; in assay [3] (at 50.0 µM), 50.2%; in assay [4] (setting [7]), 9%; in assay [4] (setting [8]), 81% (active); in assay [4] (at 50.0 µM), 20.2%. The growth inhibition in assay [5] (setting [7]) was 13%; in assay [5] (setting [8]), 81% (active); in assay [5] (at 50.0 µM), 36.9%; in assay [6] (setting [7]) it was -2%; in assay [6] (setting [8]), 86% (active); in assay [6] (at 50.0 µM), 71.7% (active).

Consider `CCCCCCCCCCCCCC/[N+]([O-])=C/c1ccc([N+](=O)[O-])o1`, for which the growth inhibition in assay [1] (setting [7]) was 7%; in assay [1] (setting [8]), 18%; in assay [1] (at 50.0 µM) it was 50.1%; in assay [2] (setting [7]), 2%; in assay [2] (setting [8]) it was 10%; in assay [2] (at 50.0 µM), 45.3%. Moreover, the growth inhibition in assay [3] (setting [7]) is 8%; in assay [3] (setting [8]), 70% (active); in assay [3] (at 50.0 µM) it was 50.1%; in assay [4] (setting [7]), 8%; in assay [4] (setting [8]), 13%; in assay [4] (at 50.0 µM), 29.8%. Also, the growth inhibition was 0% in assay [5] (setting [7]); 14% in assay [5] (setting [8]); 78% (active) in assay [5] (at 50.0 µM); 8% in assay [6] (setting [7]); 79% (active) in assay [6] (setting [8]); 54.2% in assay [6] (at 50.0 µM).

In the case of `COc1cc(OC)c(OC)cc1/C=C\c1nccc2ccccc12`, the growth inhibition in assay [1] (setting [7]) is 1%; in assay [1] (setting [8]) it was 51%; in assay [1] (at 50.0 µM), 92.9% (active); in assay [2] (setting [7]), -3%; in assay [2] (setting [8]), 12%; in assay [2] (at 50.0 µM), 92.5% (active). The growth inhibition is -4% in assay [3] (setting [7]); 23% in assay [3] (setting [8]); 93.7% (active) in assay [3] (at 50.0 µM); 4% in assay [4] (setting [7]); 0% in assay [4] (setting [8]); 65.4% in assay [4] (at 50.0 µM). For the same compound, the growth inhibition in assay [5] (setting [7]) was -6%; in assay [5] (setting [8]), -6%; in assay [5] (at 50.0 µM) it was 91.3% (active); in assay [6] (setting [7]) it was -3%; in assay [6] (setting [8]), 12%; in assay [6] (at 50.0 µM), 94.2% (active).

The values are drawn from PubChem BioAssay (NCI).
